Screening results: PubChem BioAssay, National Center for Advancing Translational Sciences (NCATS)
DT40 TDP1 CPT: qHTS for Inhibitors of human tyrosyl-DNA phosphodiesterase 1 (TDP1): qHTS in cells in presence of CPT | chicken DT40 Tdp1-/-;hTDP1 cells + 20 nM CPT, ATP luminescence, 48 h | Potency, µM (highest dose often 46.2 µM), for inactives: top-dose activity change, negative = growth inhibition, hits mostly inhibitors | 420,000 compounds, 12% hits; also: potency is read from the fitted curve at half-maximal effect; nearly all actives have a fitted effect of over 55% in size
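Cell growth measured by CellTiter-Glo luminescence after a minimum 48 h, 37 C compound exposure with 20 nM CPT in Tdp1-knockout DT40 cells stably expressing hTDP1, seeded 400/well; qHTS titration format.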
HT1080-NT tox: qHTS for induction of synthetic lethality in tumor cells producing 2HG: qHTS for the HT-1080-NT fibrosarcoma cell line; HT-1080-NT fibrosarcoma viability, CellTiter-Glo ATP luminescence, 48 h; Potency, µM (titrated, usually from 46.1 µM), inactives show at the top dose activity, negative = less viability, actives largely listed as cytotoxic; 360,000 compounds, 1.6% hits; AID 686970, 2013;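 also: NT is the 2HG producing partner of a matched IDH1 knockdown line; potency is read from the fitted curve at half-maximal effect; 0% = DMSO-treated cells and -100% = media-only wells without cells; nearly all actives have a fitted effect of over 55% in size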
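Viability by CellTiter-Glo luminescence after 48 h compound exposure at 37C of HT-1080-NT cells (750/well, RPMI, 5% FBS). % activity scaled between DMSO wells and medium-only wells, then curve-fitted and categorized by curve class.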
IL-1B inflam inh: qHTS for Inhibitors of Inflammasome Signaling: IL-1-beta AlphaLISA Primary Screen; activity change, % at 57.5 µM; 360,000 compounds, 4.7% hits; THP-1 LPS/ATP IL-1B secretion, AlphaLISA, 16 h; hits give low values; in the data active = activity change below about -50%; inconclusive = mostly about -30% to -49%
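THP-1 cells pretreated 1 hr with compounds (up to 57.5 uM final), then stimulated with LPS (250 ng/mL final) plus ATP (1.25 mM final); secreted IL-1B measured by AlphaLISA after 16 hr, decreased signal indicating inhibition.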
HT1080 IDH1KD tx: qHTS for induction of synthetic lethality in tumor cells producing 2HG: qHTS for the HT-1080-IDH1KD cell line; HT-1080 IDH1 knockdown viability, ATP luminescence, 48 h; Potency, µM (top dose mostly 46.1 µM), for the others: top-dose activity, negative = toxicity, most hits filed as cytotoxic; 360,000 compounds, 2% hits; AID 686971, 2013;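 also: potency is read from the fitted curve at half-maximal effect; 0% = DMSO wells and -100% = cell-free medium wells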
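Using the IDH1-knockdown HT-1080 line run in the same batch and compound series as the NT line, viability after 48 h at 37 °C was determined by CellTiter-Glo luminescence and expressed as % activity.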
ELG1 DNA repair: qHTS screen for small molecules that inhibit ELG1-dependent DNA repair in human embryonic kidney (HEK293T) cells expressing luciferase-tagged ELG1; HEK293T ELG1-luciferase reporter, luminescence, 16 h; DNA damage induced by 5-fluorouridine; Potency, µM (titrated, usually from 46.1 µM), for the others: at the highest dose activity change, negative = inhibition, usual class: inhibitors; 330,000 compounds, 2.3% hits; AID 504467, 2011; also: potency is read from the fitted curve at half-maximal effect; nearly all actives have a fitted effect of over 55% in size
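Quantitative HTS, concentration-response format. 2,000 cells/well co-treated with 5-fluorouridine and compound, 16 hr in 5% CO2 at 37 °C; ONE-Glo luminescence read after 30 min.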
DT40 TDP1 no CPT: qHTS for Inhibitors of human tyrosyl-DNA phosphodiesterase 1 (TDP1): qHTS in cells in absence of CPT; Potency, µM (titrated, usually from 46.2 µM), for the others: top-dose activity change, negative = growth inhibition, actives largely listed as inhibitors; AID 686978, 2013; 420,000 compounds, 15% hits; DT40 Tdp1-/- hTDP1 cells, no CPT, ATP luminescence, 48 h; also: potency is read from the fitted curve at half-maximal effect; nearly all actives have a fitted effect of over 55% in size
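Luminescent ATP content (CellTiter-Glo) served as the growth readout. Knockout chicken DT40 cells expressing human TDP1 were exposed to compounds without camptothecin for a minimum 48 hr at 37 °C.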
Starred values were filed as active, the others as inactive; ? = inconclusive; nt = no result given; [ ] = remark or other dose. The list is not random: actives were taken first. Their share in the collection is about 19%. Unless noted, calls follow the shape of the dose curve; as a rule, active = well fitted curve in the direction sought with a large enough effect; inconclusive = small, poorly fitted or top-dose-only effect, or another doubt; inactive = no such curve, though single readings can be large; an effect the other way counts as inactive or inconclusive. Unless noted, % is scaled to controls: 0 for no effect and ±100 for the full control effect.

SMILES | DT40 TDP1 CPT | HT1080-NT tox | IL-1B inflam inh | HT1080 IDH1KD tx | ELG1 DNA repair | DT40 TDP1 no CPT
Cc1cccc(-c2noc(CCC(=O)Nc3ccc(C(N)=O)cc3)n2)c1 | -3% | 0% | 20 | -7% | ? | -4%
COc1cc2c(cc1OC)C(C)N(C(=O)c1cc3c(s1)-c1ccccc1OC3)CC2 (stereo unspecified) | ? | ? | -16 | ? | ? | 21µM*
Cc1ccccc1-n1nnnc1Sc1nnnn1-c1ccccc1 | 12µM* | ? | -116* | 15µM* | ? | 8.2µM*
COc1ccc(C(CC(=O)Nc2ccc(C)c(C)c2)N2Cc3ccccc3C2=O)cc1OC (stereo unspecified) | 15µM* | nt | nt | nt | nt | 21µM*
O=C(O)CSc1cc(NS(=O)(=O)c2cccc([N+](=O)[O-])c2)c2ccccc2c1O | 2.3µM* | 13µM* | -86* | 18µM* | 23µM* | 1.8µM*
Cc1cccc(C)c1OCc1nc2c3cnn(-c4cccc(F)c4)c3ncn2n1 | 18µM* | nt | nt | nt | nt | 16µM*
Cc1cnc(C)c(-c2ccc(F)c3c2OC(CNC(=O)Cc2c(C)[nH]c4ccccc24)C3)n1 (stereo unspecified) | -4% | nt | nt | nt | nt | -30%
CC1(C)CC(=O)C2=C(C1)NC(SCC(=O)Nc1ccccc1)=C(C#N)C2c1ccco1 (stereo unspecified) | ? | 0% | ? | -2% | ? | ?
COc1cc(C(=O)N/N=C/c2cc([N+](=O)[O-])cs2)cc(OC)c1OC | 0.82µM* | 2.9µM* | 22 | 1.5µM* | 1% | 1µM*
CC1(C)Cc2nc3sc4c(=O)[nH]cnc4c3cc2CS1 | ? | -2% | ? | 0% | ? | ?
C[C@H]1C[C@H]2[C@@H]3CCC4=CC(=O)C=C[C@]4(C)[C@@]3(Cl)[C@@H](O)C[C@]2(C)[C@@]1(O)C(=O)CO | ? | ? | -59* | 13% | 14% | ?
CC(/C=N/NC(=O)c1nnn(-c2nonc2N)c1CN1CCCCC1)=C\c1ccccc1 | ? | ? | -7 | ? | -21% | ?
CCNC(=O)c1c(NC(=O)c2nc(S(=O)(=O)CC)ncc2Cl)sc2c1CCCC2 | -112% | nt | nt | nt | nt | 0.73µM*
CCCn1c(N2CCN(C(=O)Nc3ccc(Cl)cc3)CC2)nc2ccccc21 | ? | -11% | ? | -20% | ? | 23µM*
N#Cc1ccc(C(=O)NC2CCCCCCC2)cc1 | -21% | 2% | -3 | -10% | ? | ?
COc1ccccc1-c1noc(CCC(=O)Nc2ccccc2Cl)n1 | -10% | 4% | 0 | 13% | -13% | -3%
Brc1ccc(OCc2nnnn2-c2ccccc2)cc1 | 0% | -17% | -69* | -18% | 6% | ?
Cc1occc1C(=O)Nc1ccc(S(N)(=O)=O)cc1 | 23µM* | 0% | -2 | 7% | 6% | ?
CCCc1[nH]nc2c1C(c1ccncc1)C(C#N)=C(N)O2 (stereo unspecified) | -11% | 11% | 0 | 14%[9.24 µM] | 19% | -17%
Cc1c(C)c2cc3c(c(C)c2oc1=O)OCN(CCc1ccccc1)C3 | 13µM* | nt | nt | nt | nt | ?
CCOC(=O)[C@]12CCC=C1N(Cc1ccc(Cl)cc1Cl)C(=O)[C@H](CC(=O)NCc1ccccc1)C2 | ? | ? | -64* | ? | nt | 23µM*
CC1Oc2ccc(C#N)cc2N(Cc2ccc(F)cc2)C1=O (stereo unspecified) | -16% | -2% | 3 | 1% | nt | -27%
Cc1cc(C)c(S(=O)(=O)N2CCCC(C(=O)NCCC3=CCCCC3)C2)c(C)c1 (stereo unspecified) | ? | -1%[9.24 µM] | -6 | -7% | ? | 21µM*
Cc1cc(-c2ccc(S(=O)(=O)N3CCN(C)CC3)s2)on1 | -11% | -3% | 3 | 7% | -1% | 10%
CC1(C(=O)NS(=O)(=O)C2CC2)CCCN(C(=O)COCc2ccccc2)C1 (stereo unspecified) | 6.5µM* | -2% | -15 | ? | nt | 2.3µM*
SMILES | DT40 TDP1 CPT | HT1080-NT tox | IL-1B inflam inh | HT1080 IDH1KD tx | ELG1 DNA repair | DT40 TDP1 no CPT
O=C(CCS(=O)(=O)c1ccc(Br)cc1)NC1CCCCCC1 | -10% | -2% | 11 | -2% | 0% | ?
CCOC(=O)C(Oc1ccc2c(-c3ccc(OC)cc3)cc(=O)oc2c1C)c1ccccc1 (stereo unspecified) | 16µM* | -15% | 8 | -6% | -15% | ?
CC(=O)c1c(C)[nH]c(C(=O)OCc2nnc(-c3ccccc3)o2)c1C | ? | -2% | 25 | -16% | ? | 13µM*
Cc1cc(C(=O)N2CCCC2(C)C(=O)NCC(C)C)nn1C(C)(C)C (stereo unspecified) | -27% | 22% | 1 | 0% | nt | -15%
O=C(COc1ccccc1[N+](=O)[O-])Nc1cccc(S(=O)(=O)NC2=NCCCCC2)c1 | ? | 6% | -14 | 9% | ? | ?
O=C(CSc1cccc[n+]1[O-])Nc1cc2c(cc1Cl)C(=O)c1ccccc1C2=O | 21µM* | -3% | -6 | -2% | ? | ?
CCn1c(/C=C/Nc2ccccc2)[n+](CC)c2ccc(Cl)cc21 | 23µM* | 0% | -3 | -18% | ? | 21µM*
COc1ccc(C(=O)Nc2nc(-c3ccc(Br)cc3)ns2)cc1 | -15% | nt | nt | nt | nt | ?
Cc1cc(C(=O)c2ccc3ccccc3c2)c(C)o1 | -28% | 20% | 19 | 18% | nt | ?
CCCC[C@@H](C=O)NC(=O)[C@H](CC(C)C)NC(=O)[C@H](CC(C)C)NC(C)=O | 1.3µM* | nt | nt | nt | nt | 1.1µM*
OC(c1ccccc1)(c1nc(-c2ccc(Cl)cc2)cs1)C(F)(F)F (stereo unspecified) | ? | 16µM* | 1 | ? | nt | ?
CC(Sc1nc(C2CC2)n(-c2ccccc2)n1)C(=O)c1c(N)n(C)c(=O)n(C)c1=O (stereo unspecified) | 3% | -8% | -3 | -8% | -10% | -9%
CCC1CN(C(=O)N2CCC(C(=O)Nc3ccccc3OC)CC2)c2ccccc2O1 (stereo unspecified) | 18µM* | 1% | 34 | -1% | ? | ?
O=C1c2[nH]nc(-c3ccccc3O)c2C(c2cccc(O)c2)N1Cc1ccncc1 (stereo unspecified) | -6% | nt | nt | nt | nt | -12%
COc1ccc(Cl)cc1NC(=O)Cn1cc(C(=O)c2ccc(C)cc2)c(=O)c2ccc(C)nc21 | ? | nt | nt | nt | nt | 23µM*
